Shown are actives, neighbours in structure and some others; about 2.5% of the full set was active somewhere.
D2 PAM-1: positive allosteric modulators of human D2 dopamine receptor; HEK293 T-REx D2, calcium flux, EC20 dopamine potentiation; hit rate 0.34% among 340,000; potentiation, % at 10 µM; P14416; AID 485347;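 active means potentiation over 3 SD above the plate norm, cut at about 30% in these data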
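Potentiation of an EC20 dopamine calcium response is measured in a force-coupled, tetracycline-inducible Hek293 Trex D2 line. Compound-only kinetic reads over 180 s flag agonists before dopamine addition.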
D2 ag-1: activates the human D2 dopamine receptor; AID 485358; hit rate 0.53% among 340,000; HEK293 T-REx D2 cells, calcium flux agonist mode; activation, % at 2 µM; P14416;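 active means activation over 3 SD above normal in the single-dose calcium agonist read, cut at about 30% in these data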
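Tetracycline-induced HEK293 T-REx cells with force-coupled D2 receptor, plated overnight at 30 C, loaded with no-wash calcium dye. After a 10 s baseline, compound was pin-added and calcium flux read kinetically for 180 s; calcium rises flagged agonists.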
D2 antagonist: antagonizes the human D2 dopamine receptor. hit rate 2% among 340,000. HEK293 TREx D2 cells, calcium flux, dopamine EC80. inhibition, % at 10 µM. P14416; in the data active means inhibition above about 30%; inactive means below that, where a call was filed
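Inhibition of EC80 dopamine-driven calcium flux, recorded kinetically, defines activity here; cells are a tetracycline-induced HEK293 T-REx line expressing force-coupled D2.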
Apoferritin bind: binds horse apoferritin like a general anesthetic | hit rate 0.074% among 350,000 | apoferritin/1-aminoanthracene competitive binding, fluorescence | Potency, µM (series often up to 77.5 µM), actives largely listed as inhibitors; active means well fitted inhibition curve with a large enough effect; inconclusive means small, poorly fitted or top-dose-only effect; inactive means no such curve, though single readings can be large or run the other way; further: nearly all actives have a fitted effect of over 20% in size
Target sequence (P02791 2-175 limits assumed): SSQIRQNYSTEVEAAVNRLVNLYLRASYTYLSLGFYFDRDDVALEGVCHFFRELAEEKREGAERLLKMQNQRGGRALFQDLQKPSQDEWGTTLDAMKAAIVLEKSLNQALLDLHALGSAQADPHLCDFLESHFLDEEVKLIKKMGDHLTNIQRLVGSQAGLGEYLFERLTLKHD
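Horse-spleen apoferritin (10 uM) in 50% saturated 1-aminoanthracene in PBS was incubated 10 min at room temperature with compound. Fluorescence (ex 380, em 535 nm) was normalized to free and bound 1-AMA, with concentration-response fitted by a four-parameter Hill equation.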
D2 ag-2: agonists of human D2 dopamine receptor (beta-arrestin) | P14416 | DiscoveRx PathHunter D2 beta-arrestin, luminescence, 90 min; 100% = 57 uM dopamine signal | activation, % (no concentration beside the values) | hit rate 0.084% among 360,000 | AID 624465; in the data active means activation above about 40%; inconclusive means between about 15% and that limit
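Agonist mode: compounds alone added to overnight-plated D2 PathHunter cells for 90 min at 37 C, with 57 uM final dopamine (EC100) defining full response. Beta-arrestin recruitment detected by chemiluminescent reagent, read after 1 h at ambient temperature.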
D2 PAM-2: human D2 receptor positive allosteric modulation; DiscoveRx D2 beta-arrestin cells, luminescence, 90 min; 100% = 57 uM dopamine signal; potentiation, % (concentration not given with the values); hit rate 0.23% among 360,000; AID 624464; in the data active means potentiation above about 50%; inconclusive means mostly about 30% to 49%
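PathHunter D2 cells, attached overnight at 37 deg C, received compound in DMSO plus dopamine at EC20 (50 nM final) for 90 min at 37 deg C. Beta-arrestin recruitment was read as luminescence after 1 h with detection reagent at ambient temperature.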
A number is an active result; n = inactive; u = inconclusive; x = no result shown.

SMILES | D2 PAM-1 | D2 ag-1 | D2 antagonist | Apoferritin bind | D2 ag-2 | D2 PAM-2
O=C(NCc1ccccc1)c1cc(C2COCCN2C(=O)c2cccs2)on1 (configuration not stated) | x | x | x | x | n | n
CCN(CC)CCNC(=O)C(=O)NCC1OCCN1S(=O)(=O)c1ccc([N+](=O)[O-])cc1 (configuration not stated) | n | n | n | n | n | 50
CCOc1ccc(C(CC(=O)O)NC(=O)C(CC)c2ccccc2)cc1 (configuration not stated) | n | n | 35.3 | n | n | n
Cc1ccccc1C(=O)NC1CC2CCCC(C1)N2CC(C)C (configuration not stated) | x | x | x | x | n | n
CCOC(=O)N1CCC(NC(=O)C(CC(C)C)NC(=O)C2CCCCC2)CC1 (configuration not stated) | n | n | n | n | n | n
COc1ccc(CC2(CO)CCN(C/C=C/c3ccccc3OC)CC2)cc1 | n | n | n | n | n | n
CCOc1ccc(-c2c(C(=O)N/N=C/c3ccccc3)nnn2-c2nonc2N)cc1 | n | n | n | n | n | n
Cc1nnc(SC(C)C(=O)NCC2CCCO2)s1 (configuration not stated) | n | n | 31 | x | n | n
COC(=O)C1CC(Cl)CN1c1ncc(C(F)(F)F)cc1Cl (configuration not stated) | n | n | n | n | n | n
O=C(CSc1nnnn1-c1ccccc1)Nc1ccc(N2CCOCC2)cc1 | n | n | n | n | n | n
COCc1ccc(CN2CCC(C(=O)Nc3cccc(-c4cscn4)c3)CC2)o1 | n | n | 31.9 | n | n | n
COc1ccccc1C1CCN(Cc2cccc3ccccc23)CC1 | n | n | 82 | n | n | n
COc1cc(C(=S)N2CCOCC2)ccc1OC(=O)c1ccc([N+](=O)[O-])cc1[N+](=O)[O-] | n | n | n | n | 59 | 61
COC(=O)c1ccccc1NC(=O)c1cc2ccccc2o1 | n | n | n | n | n | n
CCOC(=O)C1C(C(=O)OCC)C1(c1ccccc1)c1ccccc1 (configuration not stated) | n | n | n | n | n | n
Cc1ccc(Sc2ccc(CN3CCCC3)cc2[N+](=O)[O-])cc1 | n | n | 36 | n | n | n
COc1ccc(OC)c(S(=O)(=O)NCC(=O)NC2CCCCCC2)c1 | n | n | n | x | n | n
CCOc1ccc2c(c1)c1nnc(SCC(=O)N3CCC(C)CC3)nc1n2C | n | n | n | n | n | n
Cc1ccc(NC(=O)C(C)OC(=O)/C=C/c2ccccc2)cc1S(=O)(=O)N1CCOCC1 (configuration not stated) | 41 | n | n | x | n | n
O=C(c1cccc(C(F)(F)F)c1)C1CCCN(Cc2cccn2-c2ncccn2)C1 (configuration not stated) | n | n | 32 | n | n | n
Cc1cc(C)nc(Nc2n[nH]c(Cc3ccccc3)n2)n1 | n | 45 | n | n | x | x
CC(C)Cc1ccc(C(C)C(=O)Nc2ccc(O)cc2)cc1 (configuration not stated) | n | n | 39 | u | n | n
O=[N+]([O-])c1ccc(CNc2ccc(Cl)cc2)s1 | n | n | 95.9 | 14.1µM | n | u
COc1ccc(C(=O)N(C)CCCC2CCCC2)cc1OC1CCN(C(C)=O)CC1 | n | n | n | n | n | n
Nc1c(C(=O)c2cccs2)oc2ccccc12 | n | n | n | u | n | n
SMILES | D2 PAM-1 | D2 ag-1 | D2 antagonist | Apoferritin bind | D2 ag-2 | D2 PAM-2
O=C(CN(C1CCCCC1)S(=O)(=O)c1ccccc1)NCc1ccco1 | 46.5 | n | n | n | n | n
COC(=O)[C@@]1(Cc2ccc(OC)cc2)[C@H]2c3cc(C(=O)N4CCCC4)n(CCCNc4ncc(C(F)(F)F)cc4Cl)c3C[C@H]2CN1C(=O)c1ccccc1 | x | x | x | n | x | x
Cc1oc(-c2ccc(F)cc2F)nc1CN1CCN(C(=O)c2ccco2)CC1 | x | x | x | x | n | n
COc1ccc(S(=O)(=O)NC(C)C)cc1-n1cnnn1 | n | n | n | n | n | n
CC1CCc2nc(NC(=O)CN3CCN(Cc4ccc5c(c4)OCO5)CC3)sc2C1 (configuration not stated) | n | n | 72 | n | n | n
Cc1cccc(N2CCN(C(=O)COc3ccc4c(C)cc(=O)oc4c3C)CC2)c1C | 39 | n | n | n | n | n
O=C(c1ccco1)N1CCCN(C(=O)c2ccco2)CC1 | n | n | n | n | n | n
Cc1ccc(C(=O)NCC(c2ccco2)N2CCCCC2)s1 (configuration not stated) | n | n | 36 | x | n | n
CC(=O)C1CCC2C3CCC4=CC(=O)CC[C@]4(C)[C@@]3(F)C(O)C[C@]12C (some centres not stated) | n | n | n | n | n | n

Screens from PubChem.
